# Measured values published in PubChem BioAssay AID488969 (Vanderbilt High Throughput Screening Facility, 2010).
# Over roughly 110,000 compounds, “z-score” has its median near -0.1; the highest 2% begin near 2. Only a selection was taken, and the highest values are over-represented in it overall. Active and inactive are the calls of the source.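 Rule for the calls: active = z-score in the third read window above 3 or below -3; inactive = the rest.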
# Target: Metabotropic glutamate receptor 8 (Rattus norvegicus) (UniProt P70579)
# Sequence (P70579 whole entry, looked up): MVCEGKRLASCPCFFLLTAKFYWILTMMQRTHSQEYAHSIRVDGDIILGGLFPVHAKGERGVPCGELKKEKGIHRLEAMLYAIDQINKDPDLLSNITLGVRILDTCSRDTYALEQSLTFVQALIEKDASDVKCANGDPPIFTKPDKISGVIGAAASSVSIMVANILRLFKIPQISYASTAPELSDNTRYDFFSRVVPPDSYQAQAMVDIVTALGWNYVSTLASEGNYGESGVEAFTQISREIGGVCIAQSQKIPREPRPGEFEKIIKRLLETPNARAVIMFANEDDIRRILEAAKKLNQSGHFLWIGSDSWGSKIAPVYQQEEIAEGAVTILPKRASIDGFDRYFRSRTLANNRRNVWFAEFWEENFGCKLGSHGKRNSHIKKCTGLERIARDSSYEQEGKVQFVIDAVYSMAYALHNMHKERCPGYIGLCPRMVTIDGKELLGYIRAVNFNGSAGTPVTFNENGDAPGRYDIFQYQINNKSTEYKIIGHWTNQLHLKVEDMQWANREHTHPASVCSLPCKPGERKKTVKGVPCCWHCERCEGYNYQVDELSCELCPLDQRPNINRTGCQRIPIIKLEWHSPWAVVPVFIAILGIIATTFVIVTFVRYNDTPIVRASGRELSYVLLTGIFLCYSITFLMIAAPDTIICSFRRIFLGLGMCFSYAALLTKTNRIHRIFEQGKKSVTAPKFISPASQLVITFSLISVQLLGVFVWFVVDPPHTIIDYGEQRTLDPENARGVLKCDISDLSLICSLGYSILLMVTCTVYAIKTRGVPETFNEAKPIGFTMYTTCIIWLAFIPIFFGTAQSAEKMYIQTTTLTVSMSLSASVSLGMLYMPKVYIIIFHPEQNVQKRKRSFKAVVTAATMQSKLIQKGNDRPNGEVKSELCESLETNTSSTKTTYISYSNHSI
# Experiment: rat mGluR8 modulators via GIRK flux, primary screen, cell-based, thallium flux, HTS (AID 488969)
# Details: HEK293 rat mGluR8, GIRK (G protein-gated inwardly rectifying potassium channel) thallium flux, FluoZin2; at 10 µM; stronger effect = higher value; submaximal glutamate (EC20) added with thallium
row,Structure (SMILES),z-score
1,O=P(c1ccccc1)(c1ccccc1)N(c1ccccc1)c1ccccc1,-0.752
2,COCCNC(=O)c1cc(-c2ccc3c(c2)OCO3)on1,0.152
3,CC(C)OC(=O)CSc1nc2ncccc2[nH]1,-0.0946
4,CC(=O)c1cnn(-c2cc(Oc3ccc(F)cc3)ncn2)c1C,0.354
5,COc1ccccc1C(=O)NCCn1cc(SCC(=O)Nc2cc(C)on2)c2ccccc21,-0.181
6,Cc1ccc(NC(=S)NNC(=O)C2CC2c2ccc(C)cc2)cc1 (stereo not drawn),1.64
7,Cc1ccc(S(=O)(=O)NCC(=O)N(CC(=O)NCc2ccco2)Cc2ccc3c(c2)OCO3)cc1,-0.622
8,Cc1ccccc1CN1C2=NCCCN2c2ccccc21,3.26 (active)
9,CCCCOC(=O)c1ccc(NC(=O)c2cnc3n(c2=O)CCS3)cc1,0.203
10,O/N=C1\CCc2cc(Cl)ccc21,0.365
11,COc1ccc(NS(=O)(=O)c2c(C)n(C)c(=O)n(C)c2=O)cc1OC,-0.0428
12,Cc1nn(CC(=O)Nc2ccc(S(=O)(=O)N(C)C)cc2)c(C)c1[N+](=O)[O-],-0.0283
13,Cc1ccc(C(=O)NNC(=O)c2cccnc2SCc2cccc([N+](=O)[O-])c2)cc1,-0.0883
14,O=c1c2ccccc2[nH]c(=S)n1CC1CCCO1 (stereo not drawn),0.302
15,Cc1ccc(C(=O)NC2(C(F)(F)F)N=C3SCCN3C2=O)cc1 (stereo not drawn),2.91
16,CCN(CC)S(=O)(=O)c1ccc(N2CCOCC2)c(NS(=O)(=O)c2cc(C(C)(C)C)ccc2C)c1,-0.103
17,CN(CC(=O)Nc1ccc(F)c(F)c1F)C(=O)/C=C/c1ccc(Cl)cc1,-0.265

row,Structure (SMILES),z-score
1,O=C1CC(c2cccc(Br)c2)c2cc3c(cc2N1)CCC3 (stereo not drawn),-0.00205
2,CCC1(C)Cc2nc3[nH]c(=S)n(-c4ccccc4)c(=O)c3cc2CO1 (stereo not drawn),-0.0711
3,COc1ccc(-c2c3c([nH]c(=S)c2C#N)CCC3)cc1,2.17
4,Cc1cc(=O)oc2cc(OCC(=O)Nc3cccc(S(=O)(=O)N(C)C)c3)ccc12,-0.0464
5,Cc1csc2nc(CNS(=O)(=O)N(C)C)cn12,-0.402
6,C=CCNC(=O)/C(=C\c1ccc2c(c1)OCO2)NC(=O)c1ccc(Br)cc1,-0.116
7,CC(c1ccc(Cl)cc1)n1c(-c2ccc3ccccc3n2)n[nH]c1=S (stereo not drawn),7.23 (active)
8,O=C(CN1CCN(C(c2ccccc2)c2ccccc2)CC1)N1CCOCC1,-0.28
9,Cc1nc2ccccn2c1C(=O)NN,2.34
10,Cc1cc(C(=O)NCC(=O)OCC(=O)N(C)C2CCCCC2)ccc1[N+](=O)[O-],0.828
11,CN(c1ccccc1)S(=O)(=O)c1ccc(NC(=S)NC(=O)c2ccccc2)cc1,3.04 (active)
12,Cc1c(C(=O)Nc2ccccc2[N+](=O)[O-])csc1-c1ccccc1,-0.152
13,COc1ccc(C(=O)NNC(=S)NC(=O)c2ccco2)cc1,2.99
14,O=C(Cn1cc(C(F)(F)F)cc(Cl)c1=O)NCCc1ccccc1,-0.155
15,Cc1cc(/C=N/NC(N)=O)c(C)c(CO)c1,-0.0977
16,Cc1ccccc1N1C(=O)C(Oc2ccc(Cl)cc2)C1CNC(C)(C)C (stereo not drawn),0.46
